# tim10-1 inh – growth inhibitors of tim10-1 mutant yeast; S. cerevisiae tim10-1 ts strain growth, BacTiter-Glo, 24 h; inhibition, % at 20 µM; actives 2.2% (n = 330,000); AID 463190;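 active = inhibition of at least 40%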;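 note: mutant grown at 25 °C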
# TIM10 inh – inhibits growth of TIM10 yeast strain | S. cerevisiae TIM10 strain growth, BacTiter-Glo luminescence, 24 h | actives 1.4% (n = 330,000) | inhibition, % at 10 µM | AID 463195;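 active = inhibition of 40% or more at the single tested concentration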;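 note: wild-type TIM10 isogenic control strain grown at permissive 25 °C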
# NALP3 yeast inh – blocks the NALP3 inflammasome reconstituted in yeast | inhibition, % at 10 µM | Yeast reconstituted NLRP3/ASC/caspase-1, beta-gal luminescence, 24 h | actives 0.39% (n = 330,000);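 active = inhibition of 50% or more; inactive = inhibition below 50%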
# NALP1 yeast inh – inhibitors of NALP1 inflammasome in yeast; S. cerevisiae NALP1/ASC/caspase-1 growth, X-gal OD620, 72 h; inhibition, % at 10 µM; actives 0.61% (n = 280,000); AID 2071; in the data active = inhibition mostly above about 24%, no sharp cut-off; inactive = mostly below about 32%
# tim23-1 inh – growth inhibitors of tim23-1 mutant yeast; S. cerevisiae tim23-1 growth, BacTiter-Glo luminescence, 24 h; inhibition, % at 20 µM; actives 1.3% (n = 330,000); AID 463212;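 active = growth inhibition of the mutant yeast at or above 50%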;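 note: temperature-sensitive mutant grown at 25 °C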
# tim10-1 confirm – tim10-1 yeast growth inhibition, confirmed | shares compounds with tim10-1 inh | S. cerevisiae tim10-1 ts strain growth, BacTiter-Glo, 24 h | inhibition, % at 20 µM | actives 56% (n = 7,400) | AID 463213;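 active = inhibition of yeast growth at or above a set limit in either of two repeat tests at 20 µM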;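 note: tim10-1 mutant grown at permissive 25 °C to find synthetic lethal compounds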
# TIM10 conf – confirmation of TIM10 yeast growth inhibitors. shares compounds with TIM10 inh. S. cerevisiae tim10 strain growth, BacTiter-Glo luminescence, 24 h. inhibition, % at 10 µM. actives 63% (n = 4,600);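 active = inhibition of yeast growth at or above a set limit in either of two replicates at 10 µM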; note: this counterscreen used the strain with wild-type TIM10
# tim23-1 confirm – tim23-1 yeast growth inhibition, confirmed | AID 463218 | S. cerevisiae tim23-1 growth, BacTiter-Glo luminescence, 24 h | shares compounds with tim23-1 inh | actives 83% (n = 4,400) | inhibition, % at 20 µM;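 active = inhibition above about 39% in either of two replicate wells at 20 µM, limit read from the data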;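 note: temperature-sensitive tim23-1 mutant grown at 25 °C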
# Hits are given with their value; – = inactive; · = no result shown. A selection: hits, their analogues and other compounds. The true share with any hit is near 4%.
SMILES,tim10-1 inh,TIM10 inh,NALP3 yeast inh,NALP1 yeast inh,tim23-1 inh,tim10-1 confirm,TIM10 conf,tim23-1 confirm
O=c1oc(-c2ccccc2Br)nc2ccccc12,49,–,–,–,59,40,·,71
S=C(NCc1ccc2[nH]c3c(c2c1)CCCC3)Nc1ccccc1,46.0,48.0,–,–,52.7,42.8,51.4,58.8
COc1cc(OC)cc(C(=O)O/N=C(\N)c2cccc(C)c2)c1,52.8,78.8,–,43.1,85.7,39.7,84.8,82.8
CCCCC(=O)Nc1cc(Cl)ccc1C(=O)O,–,–,–,–,–,·,·,·
CCNC(=O)c1ccc2c(c1)C1C3CCC(C3)C1C(c1ccccc1)N2 (stereo not drawn),59.5,41.0,–,–,62.6,55.4,42.9,65.0
COc1cccc(C(=O)Oc2ccc3ccc(O)cc3c2)c1,43,–,–,–,57,38,·,54
O=C(NCCOc1nc(N2CCCCC2)nc(N2CCCCC2)n1)Nc1ccccc1,–,–,–,–,–,·,·,·
O=C(C[n+]1cn(C(F)F)c2ccccc21)c1ccc(Br)cc1,64.1,72.0,–,–,54.7,65.3,64.6,–
Cc1ccc(NC(=O)c2cccc3cccnc23)cc1,42,–,–,–,65,41,·,80
Cc1c[n+](CC(=O)c2ccccc2)cs1,–,–,–,–,–,·,·,·
CC1=NN(C(N)=S)C(=O)C1N=Nc1cccc2ccccc12 (stereo not drawn),·,·,·,–,·,·,·,·
O=C(/C=C/c1ccccc1O)c1ccco1,44,–,–,–,52,35,·,50
CCC1(C)Cc2ccccc2-c2nc(NCCCO)n(-c3ccccc3)c(=O)c21 (stereo not drawn),–,–,–,–,–,·,·,·
CCOc1ccc(C(C)(C)C)cc1S(=O)(=O)N1CC(C)OC(C)C1 (stereo not drawn),44,–,–,–,55,–,·,42
O=c1c(O)c(-c2cccs2)oc2ccc(Cl)cc12,42,72,–,–,53,32,59,66
Cc1cccc(COc2ccc(/C=C3/C(=O)N(C)C(=S)N3C)cc2)c1,–,–,–,–,–,·,·,·
CCCNC(=O)c1ccccc1NC(=O)Cc1ccc(OC)c(S(=O)(=O)N2CCOCC2)c1,–,–,–,·,–,·,·,·
CC[C@H](C)[C@H](NC(=O)c1ccccc1)C(=O)NC(CC(=O)O)c1ccc(F)cc1 (stereo partly drawn),–,–,–,–,–,·,·,·
CN(N)c1nc(-c2ccccc2)cc(-c2ccccc2)n1,44.3,49.5,–,–,56.2,39.3,43.2,54.3
CNC(=O)c1c(NC(=O)c2ccco2)sc2c1CCCC2,58.4,–,–,–,57.8,38.5,·,48.5
CCOc1ccc(NC(C)c2cc(Cl)ccc2O)cc1 (stereo not drawn),–,–,–,–,–,·,·,·
CN1CCN(c2ccccc2NC(=O)c2sc3ccccc3c2Cl)CC1,–,–,–,–,–,·,·,·
CC1CCCN(S(=O)(=O)c2ccc(S(=O)(=O)N3CCCC3)cc2)C1 (stereo not drawn),–,–,–,–,–,·,·,·
Nc1cc(-c2ccccc2)nn1S(=O)(=O)c1ccc(Br)cc1,–,–,–,–,–,·,·,·
O=C(Nc1ccc(F)c([N+](=O)[O-])c1)c1ccc2c(c1)C(=O)OC2=O,·,·,·,–,·,·,·,·
SMILES,tim10-1 inh,TIM10 inh,NALP3 yeast inh,NALP1 yeast inh,tim23-1 inh,tim10-1 confirm,TIM10 conf,tim23-1 confirm
COc1ccc(C(C)=O)cc1Cn1cnc2c(cnn2C)c1=O,–,–,–,–,–,·,·,·
CCOc1ccccc1/C=N/Nc1ccccc1[N+](=O)[O-],–,–,–,–,–,·,·,·
O=C(NN1C(=O)CSC1=S)c1cccnc1,–,–,–,·,–,·,·,·
Cc1ccc(C)c(N2CCN(C(=O)c3ccc4nsnc4c3)CC2)c1,56.6,–,–,–,61.0,–,·,47.2
CC(C)Cn1c(-c2cccs2)nc2nc3ccccc3nc21,–,–,–,–,–,·,·,·
COc1ccc(/C=C2\CCc3ccccc3C2=O)cc1OC,–,–,–,–,–,·,·,·
O=C(Nc1ccccc1)c1ccc(Br)o1,–,–,–,–,–,·,·,·
CCC(C)NC(=O)c1cc2c(=O)n3ccccc3nc2s1 (stereo not drawn),–,–,–,–,–,·,·,·
O=[N+]([O-])c1nn(-c2ccc3c(c2)OCCO3)n(O)c1=NCCCO,–,–,–,–,–,·,·,·
CCOc1ccc(/C=C/[N+](=O)[O-])c2ccccc12,51,65,–,–,73,–,55,–
Cc1ccn2c(=O)nc(SCC(=O)Nc3ccc4c(c3)OCCO4)nc2c1,–,–,–,·,–,·,·,·
CCCCn1nnc(NC(=O)c2ccc(-c3cccc(Cl)c3)o2)n1,50,45,–,–,72,51,47,74
COc1ccc(S(=O)(=O)N2CCOCC2)cc1NC(=O)CSc1nnc(N)s1,–,–,–,·,–,·,·,·
Cc1cccc(/C(N)=N/OC(=O)c2ccc(Br)o2)c1,43,69,–,–,67,47,63,57
COC(=O)c1c(NC(=O)Cc2ccccc2)sc(C)c1C,–,–,–,–,–,·,·,·
COc1ccccc1-c1nc2s/c(=C\c3cccs3)c(=O)n2n1,63.9,57.3,–,–,77.6,–,–,76.3
Cc1cc(C)c(S(=O)(=O)c2ccccc2)c(OC(=O)c2cc(F)c(F)cc2Cl)n1,48,45,–,–,66,33,–,72
CS(=O)(=O)N(CC(=O)Nc1cccc([N+](=O)[O-])c1)c1ccccc1,–,–,–,–,–,·,·,·
Cc1c2ccccc2nc2c(F)c(N(C)C)c(F)c(F)c12,–,–,–,–,–,·,·,·
Cc1cc(Br)ccc1N=C1NC(=O)CS1,–,–,–,–,–,·,·,·
COc1ccc(N=c2ssnc2Cl)cc1,52.7,–,–,–,60.9,34.7,·,80.3
Cc1ccc(NC(=O)COc2ccccc2C=O)cc1Cl,42.7,50.7,–,–,68.6,–,50.6,69.0
O=C(CSCc1cc(=O)n2nc(C3CC3)sc2n1)Nc1ccc(F)cc1,–,–,–,–,–,·,·,·
CC(C)(C)C(=O)OC/C(N)=N/OC(=O)c1ccc(Cl)c(Cl)c1,63,77,–,–,84,42,86,69
NNc1nc(-c2ccccc2Cl)nc2sc3c(c12)CCCC3,58,–,–,–,63,–,·,55
COc1cccc(/C=N/NC(=O)NC23CC4CC(CC(C4)C2)C3)c1O,52,42,–,·,52,–,39,47
COc1ccc(-c2nnc(SCC(=O)Nc3cc(C)on3)o2)cc1,–,–,–,–,–,·,·,·
Cc1cc(N/N=C/c2ccccc2)nc(NCc2ccccc2)n1,–,–,–,–,–,·,·,·
COC(=O)C1=C(C)N(c2ccc(Cl)c(Cl)c2)C(=O)C1,45.9,43.4,–,–,59.0,47.1,38.8,50.4

# Bioassay records from PubChem.
